Test results published in article PMC7862700, “An all-to-all approach to the identification of sequence-specific readers for epigenetic DNA modifications on cytosine”.

Tests used:
Experiment in all cases: DAPPL (digital affinity profiling via proximity ligation, sequencing); 10 mM Tris-HCl pH 7.5, 50 mM NaCl, 1 mM DTT, 4% glycerol, room temperature, 30 min; GST-TFs on glutathione beads, 16-mer random dsDNA library, 0.1% formaldehyde crosslink after washing; high values mean tight binding
FEV = biological target: T1, FEV (Homo sapiens, UniProt Q99581 1-238); details: protein: recombinant; tags: N-terminal GST; dsDNA, one strand shown
T1 sequence: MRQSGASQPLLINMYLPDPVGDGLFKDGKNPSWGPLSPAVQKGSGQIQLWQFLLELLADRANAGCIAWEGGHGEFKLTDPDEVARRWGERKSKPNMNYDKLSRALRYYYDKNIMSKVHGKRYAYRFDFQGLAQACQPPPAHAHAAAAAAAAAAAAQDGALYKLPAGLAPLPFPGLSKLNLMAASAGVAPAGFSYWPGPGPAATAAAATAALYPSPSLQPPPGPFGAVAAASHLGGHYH
Outline: (§1)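 In yeast, human transcription factors were expressed with a GST fusion, then pulled down on glutathione beads and given DNA barcodes. Pooled with a tag-only sample, they were exposed to 200 nmole of a 16-mer random double-stranded DNA library (Tris/NaCl/DTT/glycerol buffer, room temperature, 30 min), washed, crosslinked with 0.1% formaldehyde, proximity-ligated using BsaI/T4 ligase for 1 h at 37 °C, PCR-amplified and read on an Illumina NextSeq500. Each hexamer's frequency of reads for a factor, divided by the matching frequency for the tag-only sample, gives the binding signal.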

ETV5 = ETV5 (Homo sapiens, UniProt P41161 1-510); details: protein: recombinant; tags: N-terminal GST; dsDNA, one strand shown
ETV5, sequence (P41161 whole entry): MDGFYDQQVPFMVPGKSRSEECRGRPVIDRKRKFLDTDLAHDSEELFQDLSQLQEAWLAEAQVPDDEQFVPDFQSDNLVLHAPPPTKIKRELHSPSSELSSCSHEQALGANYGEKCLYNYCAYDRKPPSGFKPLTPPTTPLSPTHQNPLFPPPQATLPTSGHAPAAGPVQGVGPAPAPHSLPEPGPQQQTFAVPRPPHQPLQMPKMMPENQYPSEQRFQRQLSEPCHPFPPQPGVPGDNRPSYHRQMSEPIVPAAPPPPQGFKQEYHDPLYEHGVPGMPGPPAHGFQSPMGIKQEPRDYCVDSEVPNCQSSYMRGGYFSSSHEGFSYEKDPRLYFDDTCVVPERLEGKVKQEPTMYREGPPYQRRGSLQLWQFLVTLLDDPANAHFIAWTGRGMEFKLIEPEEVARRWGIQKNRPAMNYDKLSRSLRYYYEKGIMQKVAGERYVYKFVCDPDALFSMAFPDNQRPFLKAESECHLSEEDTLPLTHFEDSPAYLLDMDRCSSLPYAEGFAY
Outline: as §1

HSF1 = HSF1 (Homo sapiens, UniProt Q00613 1-529); details: protein: recombinant; tags: N-terminal GST; chain copies: 3; dsDNA, one strand shown
HSF1, sequence (Q00613 whole entry): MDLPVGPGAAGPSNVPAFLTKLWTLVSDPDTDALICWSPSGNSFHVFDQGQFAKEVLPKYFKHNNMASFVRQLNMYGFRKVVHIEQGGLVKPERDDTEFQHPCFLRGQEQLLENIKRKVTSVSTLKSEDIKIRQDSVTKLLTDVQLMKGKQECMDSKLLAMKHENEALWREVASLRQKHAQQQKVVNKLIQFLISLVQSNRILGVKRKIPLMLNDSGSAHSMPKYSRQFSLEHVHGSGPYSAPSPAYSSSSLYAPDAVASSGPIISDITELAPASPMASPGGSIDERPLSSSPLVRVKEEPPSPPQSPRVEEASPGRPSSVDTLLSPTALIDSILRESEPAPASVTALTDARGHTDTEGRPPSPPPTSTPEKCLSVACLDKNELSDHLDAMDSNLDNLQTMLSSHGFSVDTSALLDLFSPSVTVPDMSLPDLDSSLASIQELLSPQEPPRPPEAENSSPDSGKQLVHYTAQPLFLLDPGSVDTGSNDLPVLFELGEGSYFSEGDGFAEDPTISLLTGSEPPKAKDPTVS
Outline: as §1

SPIC = biological target: T2, SPIC (Homo sapiens, UniProt Q8N5J4 1-248); details: protein: recombinant; tags: N-terminal GST; dsDNA, one strand shown
T2 sequence: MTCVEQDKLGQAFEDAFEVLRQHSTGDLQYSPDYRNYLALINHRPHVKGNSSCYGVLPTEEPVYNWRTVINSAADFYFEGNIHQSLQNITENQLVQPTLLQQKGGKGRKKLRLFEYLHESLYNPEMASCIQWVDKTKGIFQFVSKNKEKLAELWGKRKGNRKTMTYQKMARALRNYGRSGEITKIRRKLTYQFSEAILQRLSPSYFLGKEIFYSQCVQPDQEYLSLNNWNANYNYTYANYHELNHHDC
Outline: as §1

ELF4 = ELF4 (Homo sapiens, UniProt Q99607 1-663); details: protein: recombinant; tags: N-terminal GST; dsDNA, one strand shown
ELF4, sequence (Q99607 whole entry): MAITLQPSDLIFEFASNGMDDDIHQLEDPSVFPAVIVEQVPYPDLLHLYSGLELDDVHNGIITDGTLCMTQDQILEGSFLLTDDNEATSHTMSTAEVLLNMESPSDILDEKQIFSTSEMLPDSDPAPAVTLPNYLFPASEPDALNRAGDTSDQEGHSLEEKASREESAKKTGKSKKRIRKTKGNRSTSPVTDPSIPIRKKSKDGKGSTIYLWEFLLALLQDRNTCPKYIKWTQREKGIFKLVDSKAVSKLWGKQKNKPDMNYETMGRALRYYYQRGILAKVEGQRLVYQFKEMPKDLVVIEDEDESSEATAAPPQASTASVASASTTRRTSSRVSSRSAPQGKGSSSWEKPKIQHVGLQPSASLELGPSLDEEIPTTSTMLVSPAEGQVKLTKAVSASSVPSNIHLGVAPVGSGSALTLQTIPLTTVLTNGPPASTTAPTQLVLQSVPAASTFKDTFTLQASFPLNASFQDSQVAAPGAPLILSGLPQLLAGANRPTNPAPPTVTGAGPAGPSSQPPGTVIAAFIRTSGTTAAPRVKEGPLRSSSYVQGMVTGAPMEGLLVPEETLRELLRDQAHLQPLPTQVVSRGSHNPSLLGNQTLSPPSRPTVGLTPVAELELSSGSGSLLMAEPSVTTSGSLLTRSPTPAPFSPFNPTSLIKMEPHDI
Outline: as §1

ETV2 = biological target: T3, ETV2 (Homo sapiens, UniProt O00321 1-342); details: protein: recombinant; tags: N-terminal GST; dsDNA, one strand shown
T3 sequence: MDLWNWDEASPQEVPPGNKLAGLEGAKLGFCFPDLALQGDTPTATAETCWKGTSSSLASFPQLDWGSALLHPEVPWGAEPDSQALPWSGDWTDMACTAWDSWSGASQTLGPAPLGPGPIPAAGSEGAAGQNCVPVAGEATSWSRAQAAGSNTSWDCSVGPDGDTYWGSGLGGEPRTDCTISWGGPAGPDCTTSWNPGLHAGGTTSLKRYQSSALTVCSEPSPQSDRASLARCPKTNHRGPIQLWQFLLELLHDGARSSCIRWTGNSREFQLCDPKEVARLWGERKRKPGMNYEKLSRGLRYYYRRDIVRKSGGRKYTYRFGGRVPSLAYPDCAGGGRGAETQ
Outline: as §1

CRX = CRX (Homo sapiens, UniProt O43186 1-299); details: protein: recombinant; tags: N-terminal GST; dsDNA, one strand shown
CRX, sequence (O43186 whole entry): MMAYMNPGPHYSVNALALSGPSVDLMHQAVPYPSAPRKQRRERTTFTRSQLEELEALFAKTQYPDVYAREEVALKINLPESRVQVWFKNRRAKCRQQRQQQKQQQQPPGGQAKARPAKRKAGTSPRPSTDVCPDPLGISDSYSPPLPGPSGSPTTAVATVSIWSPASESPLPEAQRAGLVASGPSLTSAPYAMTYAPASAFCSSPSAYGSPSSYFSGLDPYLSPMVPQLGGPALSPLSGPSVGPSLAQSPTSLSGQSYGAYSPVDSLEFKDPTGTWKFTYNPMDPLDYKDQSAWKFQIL
Outline: as §1

ETV1 = ETV1 (Homo sapiens, UniProt P50549 1-477); details: protein: recombinant; tags: N-terminal GST; dsDNA, one strand shown
ETV1, sequence (P50549 whole entry): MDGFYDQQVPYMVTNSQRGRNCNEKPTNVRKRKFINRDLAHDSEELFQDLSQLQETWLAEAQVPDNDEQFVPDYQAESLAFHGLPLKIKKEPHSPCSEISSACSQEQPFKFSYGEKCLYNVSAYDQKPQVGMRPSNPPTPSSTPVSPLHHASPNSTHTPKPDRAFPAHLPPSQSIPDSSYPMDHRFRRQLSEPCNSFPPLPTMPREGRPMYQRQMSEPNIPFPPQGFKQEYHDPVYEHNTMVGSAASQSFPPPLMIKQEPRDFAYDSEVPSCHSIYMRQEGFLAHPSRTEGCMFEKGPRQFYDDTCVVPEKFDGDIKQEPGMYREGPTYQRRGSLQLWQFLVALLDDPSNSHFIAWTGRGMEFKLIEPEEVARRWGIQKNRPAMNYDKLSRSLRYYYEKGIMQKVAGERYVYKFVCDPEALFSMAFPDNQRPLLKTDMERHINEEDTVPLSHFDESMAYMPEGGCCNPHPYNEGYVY
Outline: as §1

ELK4 = biological target: T4, ELK4 (Homo sapiens, UniProt P28324-2 1-405); details: protein: recombinant; tags: N-terminal GST; dsDNA, one strand shown
T4 sequence: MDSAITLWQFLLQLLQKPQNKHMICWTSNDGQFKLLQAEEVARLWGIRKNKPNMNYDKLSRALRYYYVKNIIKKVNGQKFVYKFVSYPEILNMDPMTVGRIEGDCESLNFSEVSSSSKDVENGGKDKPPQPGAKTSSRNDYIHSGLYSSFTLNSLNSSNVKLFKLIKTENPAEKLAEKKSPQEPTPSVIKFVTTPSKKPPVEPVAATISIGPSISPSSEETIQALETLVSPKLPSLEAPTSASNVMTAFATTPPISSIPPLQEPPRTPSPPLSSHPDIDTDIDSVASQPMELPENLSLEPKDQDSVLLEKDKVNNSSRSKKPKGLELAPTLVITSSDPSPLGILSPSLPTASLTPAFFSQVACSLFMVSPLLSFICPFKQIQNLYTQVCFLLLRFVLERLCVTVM
Outline: as §1

ELF3 = biological target: T5, ELF3 (Homo sapiens, UniProt P78545 1-371); details: protein: recombinant; tags: N-terminal GST; dsDNA, one strand shown
T5 sequence: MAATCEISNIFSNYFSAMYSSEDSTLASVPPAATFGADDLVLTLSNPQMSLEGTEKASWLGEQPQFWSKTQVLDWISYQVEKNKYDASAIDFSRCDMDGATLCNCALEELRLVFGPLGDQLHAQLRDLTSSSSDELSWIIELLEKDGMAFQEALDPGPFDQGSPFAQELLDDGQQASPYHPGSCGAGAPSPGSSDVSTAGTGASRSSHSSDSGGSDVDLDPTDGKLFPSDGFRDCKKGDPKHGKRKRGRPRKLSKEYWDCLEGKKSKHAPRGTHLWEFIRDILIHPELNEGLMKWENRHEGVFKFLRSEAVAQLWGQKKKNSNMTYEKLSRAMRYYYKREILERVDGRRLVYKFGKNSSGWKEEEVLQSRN
Outline: as §1

| Sequence | binding signal (FEV) | binding signal (ETV5) | binding signal (HSF1) | binding signal (SPIC) | binding signal (ELF4) | binding signal (ETV2) | binding signal (CRX) | binding signal (ETV1) | binding signal (ELK4) | binding signal (ELF3) |
| --- | --- | --- | --- | --- | --- | --- | --- | --- | --- | --- |
| AGATGA | 1.01 fold enrichment (6-mer frequency, TF over GST control) | 1.11 fold enrichment (6-mer frequency, TF over GST control) | 1.24 fold enrichment (6-mer frequency, TF over GST control) | 1.14 fold enrichment (6-mer frequency, TF over GST control) | 1.12 fold enrichment (6-mer frequency, TF over GST control) | 1.17 fold enrichment (6-mer frequency, TF over GST control) | 1.21 fold enrichment (6-mer frequency, TF over GST control) | 1.1 fold enrichment (6-mer frequency, TF over GST control) | – | – |
| GAATTA | – | 1.01 fold enrichment (6-mer frequency, TF over GST control) | 1.72 fold enrichment (6-mer frequency, TF over GST control) | 1.12 fold enrichment (6-mer frequency, TF over GST control) | – | 1.02 fold enrichment (6-mer frequency, TF over GST control) | 2.39 fold enrichment (6-mer frequency, TF over GST control) | 1.08 fold enrichment (6-mer frequency, TF over GST control) | 1.09 fold enrichment (6-mer frequency, TF over GST control) | – |
| ACTTAG | 1.03 fold enrichment (6-mer frequency, TF over GST control) | 1.16 fold enrichment (6-mer frequency, TF over GST control) | 1.27 fold enrichment (6-mer frequency, TF over GST control) | 1.1 fold enrichment (6-mer frequency, TF over GST control) | 1.03 fold enrichment (6-mer frequency, TF over GST control) | 1.12 fold enrichment (6-mer frequency, TF over GST control) | 1.72 fold enrichment (6-mer frequency, TF over GST control) | 1.04 fold enrichment (6-mer frequency, TF over GST control) | – | 1.2 fold enrichment (6-mer frequency, TF over GST control) |
| TCGCGC | 1.03 fold enrichment (6-mer frequency, TF over GST control) | 1.02 fold enrichment (6-mer frequency, TF over GST control) | 1.1 fold enrichment (6-mer frequency, TF over GST control) | 1.25 fold enrichment (6-mer frequency, TF over GST control) | – | 1.08 fold enrichment (6-mer frequency, TF over GST control) | – | 1.13 fold enrichment (6-mer frequency, TF over GST control) | 1.03 fold enrichment (6-mer frequency, TF over GST control) | 1.05 fold enrichment (6-mer frequency, TF over GST control) |
| TGATTC | 1.03 fold enrichment (6-mer frequency, TF over GST control) | 1.1 fold enrichment (6-mer frequency, TF over GST control) | 1.18 fold enrichment (6-mer frequency, TF over GST control) | 1.11 fold enrichment (6-mer frequency, TF over GST control) | 1.07 fold enrichment (6-mer frequency, TF over GST control) | 1.03 fold enrichment (6-mer frequency, TF over GST control) | 1.12 fold enrichment (6-mer frequency, TF over GST control) | 1.18 fold enrichment (6-mer frequency, TF over GST control) | – | 1.12 fold enrichment (6-mer frequency, TF over GST control) |
| CTATGA | 1.08 fold enrichment (6-mer frequency, TF over GST control) | 1.07 fold enrichment (6-mer frequency, TF over GST control) | 1.04 fold enrichment (6-mer frequency, TF over GST control) | 1.17 fold enrichment (6-mer frequency, TF over GST control) | 1.1 fold enrichment (6-mer frequency, TF over GST control) | 1.19 fold enrichment (6-mer frequency, TF over GST control) | – | 1.02 fold enrichment (6-mer frequency, TF over GST control) | – | 1.15 fold enrichment (6-mer frequency, TF over GST control) |
| TAGCAG | 1.03 fold enrichment (6-mer frequency, TF over GST control) | 1.04 fold enrichment (6-mer frequency, TF over GST control) | 1.12 fold enrichment (6-mer frequency, TF over GST control) | 1.04 fold enrichment (6-mer frequency, TF over GST control) | 1.05 fold enrichment (6-mer frequency, TF over GST control) | 1.06 fold enrichment (6-mer frequency, TF over GST control) | 1.23 fold enrichment (6-mer frequency, TF over GST control) | 1.02 fold enrichment (6-mer frequency, TF over GST control) | – | – |
| CAAGAA | – | 1.09 fold enrichment (6-mer frequency, TF over GST control) | 1.51 fold enrichment (6-mer frequency, TF over GST control) | 1.09 fold enrichment (6-mer frequency, TF over GST control) | 1.06 fold enrichment (6-mer frequency, TF over GST control) | – | 1.08 fold enrichment (6-mer frequency, TF over GST control) | 1.05 fold enrichment (6-mer frequency, TF over GST control) | – | 1.11 fold enrichment (6-mer frequency, TF over GST control) |
